Source: ChEMBL document CHEMBL3988442, “University of Dundee, Small-Polar-MMV Screening Library” (2021)

Assays:
[1] = molecular target: T1, Aspartate--tRNA(Asp/Asn) ligase (Mycobacterium tuberculosis (strain ATCC 25618 / H37Rv)) (UniProt P9WFW3); assay: Assay for Asp RNA synthetase-1 from Mycobacterium tuberculosis; format: functional; parameters: scale not given: direction of the effect not stated beside the values; conditions: 30 µM; note: in the data most compounds retested in dose-response had high values
T1 sequence (whole entry): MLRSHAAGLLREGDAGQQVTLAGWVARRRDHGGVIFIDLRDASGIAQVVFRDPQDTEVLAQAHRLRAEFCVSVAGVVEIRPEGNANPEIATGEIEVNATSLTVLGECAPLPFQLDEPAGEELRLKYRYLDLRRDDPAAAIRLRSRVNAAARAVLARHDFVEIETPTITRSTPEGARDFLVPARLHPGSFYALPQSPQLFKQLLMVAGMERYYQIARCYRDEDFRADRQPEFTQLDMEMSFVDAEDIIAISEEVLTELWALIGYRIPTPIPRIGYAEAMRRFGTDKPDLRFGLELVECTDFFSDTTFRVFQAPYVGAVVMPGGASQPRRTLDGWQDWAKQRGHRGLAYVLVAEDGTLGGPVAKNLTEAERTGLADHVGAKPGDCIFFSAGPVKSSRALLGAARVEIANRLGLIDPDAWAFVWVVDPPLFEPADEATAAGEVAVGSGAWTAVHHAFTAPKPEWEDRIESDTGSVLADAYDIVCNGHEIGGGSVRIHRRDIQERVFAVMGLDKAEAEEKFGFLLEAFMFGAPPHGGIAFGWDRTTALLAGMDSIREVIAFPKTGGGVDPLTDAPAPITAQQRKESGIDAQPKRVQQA

[2] = molecular target: Shiga toxin 2 (Escherichia coli O157:H7) (UniProt P09385+P09386); assay: E. coli 0.157:H7 Shiga Toxin SOP - stx2 screening assay; format: functional; parameters: scale not given: direction of the effect not stated beside the values; conditions: 30 µM

Row | SMILES | Percent Effect [1] [%] | Percent Effect [2] [%]
1 | CCN(C)Cc1cnc(S(=O)(=O)CC)n1CCOC | -5.11 | -0.758
2 | COCC(=O)N1Cc2cn(C)nc2C(COc2cccnc2)C1 (stereo not given) | 0.598 | -21.7
3 | COc1cc2nc3n(c(=O)c2cc1OC)CCN(C(C)=O)CC3 | -0.551 | 17
4 | Cc1c(C2CCCN(C(=O)C3CC3)C2)n2c(nc1=O)CCC2 (stereo not given) | -0.253 | 10.2
5 | COc1cccc2c1OCC(C(=O)NC1CCN(S(C)(=O)=O)CC1)C2 (stereo not given) | -3.65 | 11.1
6 | Cc1cc(NC(=O)CN2CCc3cnc(C)nc3C2)on1 | -1.18 | -34.7
7 | Cc1ccc(Cn2ccc(NS(C)(=O)=O)n2)cc1 | 2.05 | -19.8
8 | Cc1nc2ccccc2nc1CN1CCCC1c1c(C)nn(C)c1C (stereo not given) | -5.6 | -18.4
9 | Cc1cc(N2CCC(NC(=O)C3CC3)CC2)nc(-c2ccncc2)n1 | 0.463 | -21.4
10 | O=C(NCC1OCCc2cn(CC3CC3)nc21)c1ccsc1 (stereo not given) | -3.57 | -12.1
11 | CC(Cn1cccn1)NC(=O)NCCc1cnn(C)c1 (stereo not given) | -2.54 | -3.5
12 | COc1ncccc1CN1Cc2nnn(C)c2C(COCC2CC2)C1 (stereo not given) | 4.09 | -10.1
13 | CSc1ncccc1C(=O)N1C[C@H]2CC[C@@H]1CN(c1ncccn1)C2 | 4.84 | -56.4
14 | Cn1cc(CN(Cc2ccccc2)CC(O)c2cccs2)cn1 (stereo not given) | 0.353 | 9.88
15 | O=C(c1cccc(OC2CCCC2)c1)N1CCCC(n2cncn2)C1 (stereo not given) | -0.0372 | 16.8
16 | CC1(C)OCC(CNC(=O)c2cnn(-c3cc(Cl)ccc3Cl)c2N)O1 (stereo not given) | -2.66 | 17.5
17 | CCCn1nc(C)c(CNC(=O)C2COc3c(cccc3OC)C2)c1C (stereo not given) | 0.114 | -6.29
18 | CN(CCN1CCCCCC1)C(=O)c1cc(CN2CCC(O)CC2)on1 | 5.29 | -37.1
19 | CC(C(=O)N1CCCN(c2ncccc2C#N)CC1)n1ccnc1 (stereo not given) | -0.45 | 24
20 | CN1N=C(C(=O)Nc2cc(F)ccc2OCC2CCCO2)CCC1=O (stereo not given) | -1.12 | 5.1
21 | CCn1c(CN(C)C)nnc1C1CCN(Cc2cccc(OC)c2)CC1 | 0.565 | -66.9
22 | Cc1cc(C)n(CC2CCCN2C(=O)c2cccc3[nH]ncc23)n1 (stereo not given) | -2.45 | -17.6
23 | O=C1C(NCc2nnc3n2CCCC3)CCN1CC(F)(F)F (stereo not given) | -0.389 | 1.91
24 | CCN(CC)CCNC(=O)c1cnc(C(C)(C)C)s1 | -0.45 | 17.4
25 | CN(C)Cc1ccnc(C2CCCN2Cc2ccncc2)n1 (stereo not given) | -3.02 | -14.5

Row | SMILES | Percent Effect [1] [%] | Percent Effect [2] [%]
26 | CC(C)c1cc(C(F)(F)F)n2nc(CCC(=O)O)nc2n1 | -1.46 | 52.4
27 | CCc1nc(C2CCCN2Cc2nccn2Cc2ccccc2)no1 (stereo not given) | -2.22 | 12.2
28 | COCC1c2nnn(CC3CC3)c2CCN1C(=O)c1cccc(F)c1 (stereo not given) | -5.71 | 7.97
29 | COCc1noc(C2(c3ccc(F)cc3)CCOCC2)n1 | -2.06 | -10.8
30 | Cc1nc(C)n(CC2CCCN(Cc3nc(C4CC4)no3)C2)n1 (stereo not given) | 4.92 | 7.13
31 | Cc1cc(C(=O)O)cc(S(=O)(=O)Nc2ccc3c(c2)OCO3)c1C | 11.6 | -48
32 | Cc1csc(N2CCCN(C(=O)c3cnns3)CC2)n1 | 1.66 | -7.36
33 | Cc1cccc(C(=O)N2C[C@@H]3OCCN(c4ncccn4)[C@@H]3C2)n1 | 2.48 | 2.47
34 | COCCC(=O)N1CCn2c(COCC3CC3)cnc2C1C (stereo not given) | 3.62 | 5.04
35 | Cc1n[nH]c(C2CN(C(=O)c3cc(Cl)c[nH]3)CCO2)n1 (stereo not given) | 2.37 | -2.92
36 | CCc1noc(CNc2cc(F)ccc2OCC2CCCO2)n1 (stereo not given) | 0.569 | -4.24
37 | O=C(c1cc(=O)[nH]c(=O)[nH]1)N1CCCCC1c1ccc(F)cc1 (stereo not given) | 0.947 | -12.6
38 | Fc1ccc(CCN2CCC(c3nnc(-c4cccnc4)o3)CC2)cc1 | 4.51 | -76.7
39 | COc1c(CNC2CCN(c3ncccn3)CC2)c(C(C)C)nn1C | -2.81 | 30.1
40 | Cc1noc(CN2Cc3ccccc3CC2c2nnc(C)o2)n1 (stereo not given) | -2.54 | -7.76
41 | Cc1cccnc1NC(=O)NCc1ccc(N2CCNC(=O)C2)cc1 | 5.31 | -63.3
42 | CC1CN(CC(=O)Nc2nncs2)CCN1c1nccs1 (stereo not given) | 4.78 | 27.5
43 | O=C(c1cnc(-c2cccs2)s1)N1CCCC(n2cccn2)C1 (stereo not given) | 2.29 | 17.4
44 | Cc1ccc(-c2nc(CN3CCCC3Cn3cc(C)cn3)no2)cc1 (stereo not given) | 1.48 | -24.5
45 | CNC(=O)c1ccc(C2CN(C(=O)c3cncs3)CCO2)nc1 (stereo not given) | 3.26 | -3.71
46 | O=C(c1ncccn1)N1C[C@H]2CCC[C@@]2(COCc2cccnc2)C1 | 1.54 | -6.19
47 | O=S(=O)(NC1=NCN(CCc2cccs2)CN1)c1ccc(F)cc1 | -0.523 | -18.8
48 | Cn1cc(CN2C[C@@H]3CN(Cc4ccoc4)CCO[C@@H]3C2)cn1 | 3.69 | -1.85
49 | CC(OCC(F)(F)F)C(=O)N1CCN(S(C)(=O)=O)CC1 (stereo not given) | -0.604 | -10.8
50 | O=C(CSC1CCc2ccccc2NC1=O)NCCc1ccco1 (stereo not given) | -3.17 | -9.27

Row | SMILES | Percent Effect [1] [%] | Percent Effect [2] [%]
51 | Cc1ccc(CC2CCCN2CC(=O)NCc2ccccn2)cc1 (stereo not given) | 0.629 | -4.96
52 | N#CCCN(C(=O)CN1CCCC1C1CCCCC1)c1ccccc1 (stereo not given) | 8.01 | -20.8
53 | Cc1ccc(N2CC3(CCN(C(=O)c4ccoc4)C3)C2)nn1 | -1.37 | -33.4
54 | c1ccc(CCN2CCN(c3ccc4nncn4n3)CC2)nc1 | 1.58 | -28.9
55 | CC(C)CN1CCN(C(=O)NCc2cccnc2-n2cccn2)CC1 | -1.98 | -22.5
56 | CNc1nc2c(c(C(=O)N3CCCC3)n1)CN(Cc1nccn1C)CC2 | 1.96 | -4.2
57 | CC(C)c1nnc2n1CCN(CC(=O)N1CCc3ccccc3C1)C2 | -3.72 | -17
58 | CC(C)c1nccn1C1CCCN(C(=O)c2ccc3[nH]nnc3c2)C1 (stereo not given) | -3.89 | -22.6
59 | O=c1[nH]c2c(c(=O)n1C1CCCCC1)CCC2NCCc1ccccc1 (stereo not given) | -2.9 | 3.31
60 | CC(O)CN1CCN(C(=O)c2cccc(CC#N)c2)CC1 (stereo not given) | 2.73 | -54.8
61 | O=C(NCc1cc[nH]n1)NC1CCCN(c2ncccn2)C1 (stereo not given) | -4.43 | -3.98
62 | Cn1cc(C2CCCN2Cc2csc(C(C)(C)C)n2)cn1 (stereo not given) | -4.83 | -11.7
63 | CC(NC(=O)N1CCCN(Cc2cccs2)CC1)c1cccnc1 (stereo not given) | -7.21 | 15.3
64 | Cc1csc(N2CCN(CC(=O)Nc3nncs3)CC2C)n1 (stereo not given) | -3.09 | 3.44
65 | CCOC(=O)c1c(NC(=O)CN2CCN(C(C)=O)CC2)sc2c1CCC2 | -3.95 | 16.4
66 | CC(C(=O)Nc1cccc(N2CCCCC2)c1)n1cncn1 (stereo not given) | 2.19 | 2.83
67 | Cc1nn(C)c(N2CCOCC2)c1CNCc1ccc(Cl)s1 | 5.1 | 27.1
68 | N#Cc1ccc(CN2CCN(C(=O)C3CCC3)[C@@H]3CS(=O)(=O)C[C@@H]32)cc1 | -2.41 | -34.5
69 | NC(=O)CN1CCC(C(=O)N2CCCC(OCc3cccnc3)C2)CC1 (stereo not given) | -13.4 | 18
70 | CCNC(=O)[C@@H]1C[C@@H](NC(=O)Cc2ccncc2)CN1Cc1ccsc1 | -3.17 | -0.12
71 | CS(=O)(=O)N1CCCCCC1C1CCN(c2ncccc2C#N)CC1 (stereo not given) | -0.456 | 27.9
72 | CCS(=O)(=O)N1CCC2(CCCN(Cc3cc(OC)ccc3F)C2)C1 (stereo not given) | 0.836 | -3.7
73 | COc1ccc(CNC(=O)NC2CCC(O)CC2)c(C(F)(F)F)c1 (stereo not given) | 2.84 | 3.3
74 | CS(=O)(=O)c1ccc(CNCC2CCN(CCO)CC2)cc1 | 9.49 | -31.9
75 | Cn1cnc2c(N3CCCC3)nc(C3CCNCC3)cc21 | 3.17 | -31.9

Row | SMILES | Percent Effect [1] [%] | Percent Effect [2] [%]
76 | Cc1nc(C)n(C2CCCN(C(=O)Cc3n[nH]c4ccccc34)C2)n1 (stereo not given) | 2.55 | -3.54
77 | O=C(c1nc(COc2ccc3c(c2)OCO3)no1)N1CCCC1 | 6.21 | -63.7
78 | CS(=O)(=O)N1CCc2nc(NC(=O)Nc3c(F)cccc3F)sc2C1 | -4.11 | 4.52
79 | O=C(c1cnco1)N1C[C@@H]2CC[C@H](Oc3ccccc3F)[C@@H]2C1 | -1.03 | -75.8
80 | O=C(c1ccc(Br)o1)N1CCN(Cc2ccc(OC(F)(F)F)cc2)CC1 | -5.95 | 16.1
81 | CSCc1cccc(S(=O)(=O)NCCCn2ccnc2)c1 | 11 | -15.1
82 | Cc1[nH]nc2ncc(C(=O)N3CCN(CC(C)C)CC3)cc12 | -2.36 | 33.6
83 | CN(C)c1cc(CNC(=O)c2ccc(=O)[nH]n2)ccn1 | -3.92 | -29.1
84 | O=C(c1cc(F)ccc1F)C1CCN(C(=O)c2ccccn2)CC1 | -3.52 | 18.1
85 | CNC(=O)CCc1cc(C)nc(C2CCCN2)n1 (stereo not given) | 7.7 | 9.84
86 | CC(C)N1CCC(Cc2cncc(-c3ccccc3C(=O)O)n2)CC1 | 1.34 | 6.75
87 | Cc1nn(C)c(C)c1CNCc1ccnc(N2CCOCC2)c1 | -2.46 | -9.51
88 | COc1ccc(CN2C[C@@H](N(C)Cc3ccco3)[C@H]3OCCC[C@H]32)cc1 | 0.632 | 4.78
89 | Cn1c(C(F)(F)F)nn(CCNC(=O)NCc2ccccc2)c1=O | -5.98 | -52.8
90 | Cc1ccc2c(n1)N(Cc1cccnc1)CCN(C(=O)C1CCC1)C2 | 14.8 | -15.2
91 | CC(NC(=O)NCC1(c2ccc(F)cc2)CCC1)c1nncn1C (stereo not given) | 2.25 | 32.9
92 | COc1nc(C)cc(C)c1CNC(=O)N(C)Cc1cnn(C)c1 | 4.2 | 6.51
93 | Cc1ncc2c(n1)CN(Cc1nc3ccccc3o1)CC2 | -5.8 | -2.56
94 | COc1ccc(Br)c(C(=O)NCC2CCN(S(=O)(=O)C3CC3)CC2)c1 | -8.22 | -0.843
95 | O=C(N[C@@H]1CN(c2ncccn2)C[C@@H]2CCCO[C@@H]21)c1cnccn1 | 4.51 | -15.4
96 | COCCN(C)C(=O)c1ccc(OC)cc1O | 0.638 | -28.1
97 | Cn1ncc2c(NCCOc3ccc(F)cc3)nc(C3CCCC3)nc21 | 2.47 | -46.7
98 | Cn1cc(C(=O)N2CCC(Cc3nccs3)CC2)cn1 | 2.4 | 59.9
99 | O=C(CCc1ccccc1)C1CCCN(C(=O)c2ncc(F)cc2F)C1 (stereo not given) | 7.65 | 2.26
100 | CN(Cc1cn2c(n1)CN(C1CCOC1)CC2)Cc1ccco1 (stereo not given) | 4.4 | -24.2
